These results are taken from PubChem BioAssay AID651820 (National Center for Advancing Translational Sciences (NCATS), 2012).

Molecules are shown by their SMILES. In all, about 340,000 compounds went through this assay and about 12,000 (3.5%) were called active. Inconclusive results (about 18%) are left out. For the sample, actives were picked, then their nearest neighbours and some compounds at random. Unmarked numbers belong to inactive results. Calls follow the shape of the dose curve; as a rule, active = well fitted inhibition curve with a large enough effect; inconclusive = small, poorly fitted or top-dose-only effect, or another doubt; inactive = no such curve, though single readings can be large or run the other way.
% is scaled to controls: 0 for no effect and ±100 for the full control effect; potency is read from the fitted curve at half-maximal effect.

The nature of this assay: qHTS Assay for Inhibitors of Hepatitis C Virus (HCV). The note with it: Huh7.5.1 HCVcc-Cre infection, luciferase reporter, 44 h; series mostly up to 41.8 µM; activity change, negative = inhibition: at the top concentration. In outline: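 Infectious HCV cell culture screen: compound-treated cells (1,000/well, pre-plated 4 h) are infected with HCVcc-Cre at roughly 0.5 moi and grown 44 h. Infection is quantified by luciferase signal after 15 min substrate incubation at room temperature.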
A general note: Quantitative high-throughput screening tests each substance at several concentrations.
With `O=C(c1cccc(C(=O)N2CCN(c3ccc(F)cc3)CC2)c1)N1CCN(c2ccc(F)cc2)CC1`, the Potency is 11.2 µM (active).

For the molecule `S=c1[nH]nc(NCCc2ccccc2)s1`, the “activity change, negative = inhibition” value was 2.55%.

In the case of `COc1ccc(-c2nc(CCNC(=O)c3ccc(Br)o3)cs2)cc1`, the Potency is 10 µM (active).

With `CCN([C@H](CO)C(C)C)S(=O)(=O)c1ccccc1Br`, the “activity change, negative = inhibition” value was 0.83%.

`Cc1cccc(C=CC(=O)c2ccc(Cl)cc2)c1`: the “activity change, negative = inhibition” value was -8.79%.

Regarding `O=C(NC1CCCCC1)c1cc([N+](=O)[O-])ccc1N1CCOCC1`, the “activity change, negative = inhibition” value is -8.15%.

In the case of `COc1cccc(CNC(=O)COc2cc(O)c3c(c2)OC(C)(C)CC3=O)c1`, the Potency is 5.01 µM (active).

As for `CC(C)CN(C(=O)COC(=O)c1ccc2ccccc2c1)c1c(N)n(Cc2ccccc2)c(=O)[nH]c1=O`, the “activity change, negative = inhibition” value is -2.77%.

For the molecule `O=C(OCc1nnc(-c2ccccc2)o1)c1cc(=O)[nH]c2ccccc12`, the “activity change, negative = inhibition” value is -1.44%.

Take `CCc1ccccc1NC(=O)CN(C)C(=O)c1cc(C2CC2)nn1-c1ccccc1`: the “activity change, negative = inhibition” value is -18.9%.

Turning to `CC(C)(C)OC(=O)C[C@@H]1C/C=C\C[C@@H](CC(=O)N[C@H](CO)Cc2ccccc2)C(=O)NCCOC1=O`, the “activity change, negative = inhibition” value was -14.5%.

In the case of `CCOc1ccc(-n2c(SCC(=O)Nc3ccc(OC)cc3)nc3sc4c(c3c2=O)CCN(C)C4)cc1`, the Potency is 11.2 µM (active).

As to `COc1ccc(CCC(=O)c2ccc(OC)cc2)cc1`, the “activity change, negative = inhibition” value is 3.1%.

On to `CC(C)(C)OC(=O)NNc1c2ccccc2nc2ccccc12`, for which the Potency was 2.82 µM (active).

Take `CC(=O)Nc1ccc(SC[C@H](Cc2ccccc2)N2CC[C@@H](C)CCC2=O)cc1`: the “activity change, negative = inhibition” value was 17.1%.

With `COc1cc2c(cc1OC)CN(C(C)C(=O)Nc1cccc(S(=O)(=O)N3CCOCC3)c1)CC2` (configuration not stated), the “activity change, negative = inhibition” value was -7.17%.

Regarding `CC(=O)N1CCCc2cc(S(=O)(=O)CCC(=O)N3CCN(c4ccccc4)CC3)ccc21`, the “activity change, negative = inhibition” value was -6%.

Consider `CC(=O)c1cccc(NC(=O)c2cc(C)nn2-c2ccccc2)c1`, for which the “activity change, negative = inhibition” value was 24.4%.

For `COc1ccc(NS(=O)(=O)c2ccc(NC(=O)c3ccc(N(C)S(C)(=O)=O)cc3)cc2)cc1`, the Potency was 5.62 µM (active).

For the molecule `S=c1nc2ccccc2c2nc(-c3cccnc3)[nH]n12`, the “activity change, negative = inhibition” value was -4.46%.

On to `CCc1cc2c(SCC(=O)Nc3ncc(Cl)c(C)c3Cl)ncnc2s1`, for which the “activity change, negative = inhibition” value was -1.3%.

Turning to `CCNc1nc(-c2cc3ccccc3o2)cs1`, the “activity change, negative = inhibition” value is -7.72%.

On to `COc1ccc(-c2nc(N)ncc2-c2ccc(Cl)cc2)c(O)c1`, for which the “activity change, negative = inhibition” value is -24.2%.

As to `O=C(NC1C2CC3CC(C2)CC1C3)c1ccc(N2CCNCC2)c([N+](=O)[O-])c1` (configuration not stated), the “activity change, negative = inhibition” value is -6.97%.

With `O=C(C[C@H]1C[C@H](C(=O)N2CCOCC2)[C@@]2(CCC3CCCC3)c3[nH]c4ccc(Cl)cc4c3CCN2C1=O)NCc1ccco1`, the “activity change, negative = inhibition” value is 43.8%.

As for `COc1ccccc1-n1c(SCC(=O)O)nc2sc3c(c2c1=O)CCC3`, the “activity change, negative = inhibition” value was 9.4%.

`CCCSc1nc2sc3c(c2c(=O)n1-c1ccc(OC)cc1)CCN(C)C3`: the Potency is 11.2 µM (active).

For `C[C@H](CO)N1C[C@H](C)[C@@H](CN(C)S(=O)(=O)c2ccc(F)cc2)Oc2ccc(NC(=O)CCC(F)(F)F)cc2C1=O`, the “activity change, negative = inhibition” value is 13.6%.

For `CCOc1ccc(-c2c(C)n([O-])c3c([n+]2=O)CCCC3)cc1`, the “activity change, negative = inhibition” value was 3.27%.

Take `O=C(NCC1CCCCC1)c1cc(S(=O)(=O)N2CCCCC2)ccc1N1CCOCC1`: the “activity change, negative = inhibition” value is 6.19%.

In the case of `COc1ccc(C(=O)NCC2CCCN2S(=O)(=O)c2cccs2)cc1OC` (configuration not stated), the “activity change, negative = inhibition” value is -3.06%.

Turning to `COc1ccc(-c2c(C#Cc3ccsc3)c3cc(-c4ccc(CN5CCOCC5)cc4)ccc3n2C)cc1`, the “activity change, negative = inhibition” value is 3.05%.

For `COc1ccccc1NC(=O)N(O)C1(C#N)CCCCC1`, the “activity change, negative = inhibition” value is 16.3%.

Regarding `CCC(CO)Oc1cc(NC(=O)c2cccc(F)c2)c2ncn(C(C)C)c2c1` (configuration not stated), the Potency was 0.562 µM (active).

With `CCCN(CC(=O)Nc1ccccc1OC)C(=O)CCC(=O)c1ccc(F)cc1`, the “activity change, negative = inhibition” value is -22.8%.

For `Cc1cccc(OCCC(=O)OCc2csc(CC(=O)Nc3ccccc3C)n2)c1`, the “activity change, negative = inhibition” value is -5.01%.

Take `COc1ccc(C2CC(c3cccs3)=NN2c2ccc(F)cc2)cc1OC` (configuration not stated): the “activity change, negative = inhibition” value was -5.17%.

`O=C(O)c1ccc(S(=O)(=O)c2ccccc2)s1`: the “activity change, negative = inhibition” value was 4.5%.

With `CSc1ccccc1NC(=O)c1cnc2sc(C)cn2c1=O`, the “activity change, negative = inhibition” value is -27.8%.

As to `O=C(NCc1ccccc1Cl)C1CCN(S(=O)(=O)N2CCOCC2)CC1`, the “activity change, negative = inhibition” value was -1.58%.

In the case of `COc1cccc(NC(=S)N(CCc2c(C)[nH]c3ccccc23)Cc2ccco2)c1`, the Potency is 25.1 µM (active).

In the case of `Cn1c(CN2CCOCC2)nc2cc(NC(=O)c3ccc(Cl)cc3)ccc21`, the Potency is 2.82 µM (active).

Take `c1ccc(-c2cc(-c3ccccc3)[nH]n2)cc1`: the “activity change, negative = inhibition” value is -23.8%.

As for `Cc1cc(C)cc(C(=O)NCCN2CCOCC2)c1`, the “activity change, negative = inhibition” value was 25.1%.

In the case of `COC(=O)c1c(NC(=O)CCN2CCOCC2)sc2c1CCCC2`, the “activity change, negative = inhibition” value was -13.5%.

Turning to `Cc1ccc(C(=O)OCC(=O)N2CCCCCC2)cc1S(=O)(=O)N1CCOCC1`, the “activity change, negative = inhibition” value was 12.3%.

For the molecule `CSc1ccc(S(=O)(=O)NC2CCCCC2)cc1`, the “activity change, negative = inhibition” value was 15.8%.

Regarding `COc1cc2c3c(c1)/C(=C1/SC(=S)NC1=O)C(=O)N3C(C)(C)C=C2C`, the Potency is 25.1 µM (active).

For the molecule `Cc1ccc(C2CCN(C(=S)Nc3cccc(Cl)c3)C2)cc1` (configuration not stated), the Potency is 12.6 µM (active).

With `C#CCOCCOCCOCCNc1nc(N2CCN(C(=O)[C@H](CO)n3cc([C@@H](N)C(C)C)nn3)CC2)nc(N2CCN(C(=O)[C@H](CCC(=O)O)n3cc([C@@H](N)[C@H](C)CC)nn3)CC2)n1`, the “activity change, negative = inhibition” value is -8.15%.

`COC(=O)CCc1sc(Nc2ccc(Br)cc2)nc1-c1ccc(OC)cc1`: the “activity change, negative = inhibition” value is 7.69%.

As to `O=C(COC(=O)c1ccc(O)cc1O)NNC(=O)c1cccs1`, the “activity change, negative = inhibition” value was 38.1%.
